Experimental data as given in PubChem BioAssay (NCI).
The panel holds about 79,000 compounds, 15% with a hit somewhere; the sample as a whole holds those more often. Values without a mark were called inactive. Active and inactive are the calls of the source. Rule as the data show it: active = growth inhibition above about 70%; inactive = the rest.

Assays:
[1] = NCI Yeast Anticancer Drug Screen. Data for the rad50 strain (AID 155);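 also: 0% = growth of vehicle-only cultures of the same strain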; settings: S. cerevisiae rad50 strain growth inhibition; at 50.0 µM; active compounds read high
How it was run: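 Genetically altered yeast (DNA repair pathway); compound treatment; growth inhibition vs vehicle ctrl.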

[2] = NCI Yeast Anticancer Drug Screen. Data for the mec2-1 strain (AID 157); settings: S. cerevisiae mec2-1 strain, at 50.0 µM, active compounds read high
How it was run: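 Strain: mec2-1 (DNA repair/cell cycle alteration). Compound exposure, then growth measured; inhibition expressed relative to vehicle.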

[3] = NCI Yeast Anticancer Drug Screen. Data for the sgs1 mgt1 strain (AID 161);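 also: 0% = growth of cultures given vehicle only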; settings: S. cerevisiae sgs1 mgt1 strain, at 50.0 µM, active compounds read high
How it was run: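 Mutant yeast exposed to compound; growth scored against vehicle-only wells.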

[4] = NCI Yeast Anticancer Drug Screen. Data for the cln2 rad14 strain (AID 165);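 also: 0% = growth equal to vehicle treated cultures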; settings: S. cerevisiae cln2 rad14 strain, at 50.0 µM, active compounds read high
How it was run: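 Compounds are applied to the cln2 rad14 yeast strain, and growth is then compared with that of vehicle-treated cultures to give inhibition.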

[5] = NCI Yeast Anticancer Drug Screen. Data for the bub3 strain (AID 167); settings: S. cerevisiae bub3 mutant strain, at 50.0 µM, active compounds read high
How it was run: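 Yeast carrying a defined mutation is treated with each compound, and growth is compared with that of vehicle-exposed cells to give inhibition.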

[6] = NCI Yeast Anticancer Drug Screen. Data for the mlh1 rad18 strain (AID 175); settings: S. cerevisiae mlh1 rad18 strain growth inhibition; at 50.0 µM; active compounds read high
How it was run: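 Read-out is yeast growth inhibition, calculated against vehicle-only controls. The compound was applied to a strain engineered with DNA damage repair alterations.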

SMILES | growth inhibition [1] | growth inhibition [2] | growth inhibition [3] | growth inhibition [4] | growth inhibition [5] | growth inhibition [6]
CCCC(=O)Nc1ccc(N=Nc2ccccc2)cc1 | 8.15% | 43.4% | 58.3% | -15.9% | 46.1% | 57.5%
Nc1ccc(Cl)cc1[N+](=O)[O-] | 4.85% | -3.75% | 12.2% | 25.1% | -3.9% | 15.8%
CC(=O)O/N=C1\C=Cc2c(no[n+]2[O-])C1=O | -8.9% | -20.3% | -0.7% | 12.1% | -12.5% | -5.35%
O=C(Nc1ccc(C(=O)O)cc1)OCc1ccccc1 | 1.65% | 8.75% | 15.5% | -36% | 2.5% | -7.7%
CN1CCC(c2ccccc2)(c2ccccc2)OC1 | 3.7% | 6.85% | 6.9% | -8.45% | 9.95% | 5.15%
O=C(O)C1CSC2(CCCN(Cc3ccccc3)C2)N1 (configuration not stated) | -17.7% | -29.4% | -5.85% | -3.7% | -17.1% | 5.2%
CN(CC(=O)C(O)C(O)C(O)CO)c1ccccc1 (configuration not stated) | -10.4% | -8.75% | -7.6% | -16.1% | -2.6% | -9.7%
CC(O)c1cc2c(s1)C(=O)c1sccc1C2=O (configuration not stated) | 90.6% (active) | 93.5% (active) | 92% (active) | 91.2% (active) | 91.9% (active) | 91.2% (active)
Cc1cc(Cl)ccc1-n1nc(C)c2c(N)nc(N)nc21 | 17.4% | 6.5% | 13.7% | -1.55% | 24.7% | 23.1%
COc1ccc2c(C(=O)O)cc3c4ccccc4ncc3c2c1 | 9.4% | 6.65% | -6.75% | 26.9% | -17.9% | -13.2%
CCOC(=O)C1C2CCCC(=O)C21 (configuration not stated) | 9% | -4.5% | 3.9% | -56.8% | 12.1% | 3.3%
COc1ccc(/C=N/N2CCN(/N=C/c3ccc(OC)cc3)CC2)cc1 | 9.85% | 9.7% | 9.2% | -6.1% | 5.1% | -5.35%
COc1ccc(C2N(NC(=O)c3ccncc3)C(=O)CS2(=O)=O)cc1F (configuration not stated) | -3.95% | -12.6% | -11.8% | -1.55% | 0.75% | 0.95%
Cc1csc(-n2nc(C)cc2C)n1 | -5.35% | -23.1% | -37.2% | 6.75% | -30.9% | -6.05%
CCCC(C)C(=O)OC(C)CC(C)C (configuration not stated) | 31% | 15.9% | 21.9% | -0.75% | 20.9% | 15.6%
O=C1C(=O)N(c2cc(Cl)ccc2Cl)C(=O)C(=O)C1c1nc2ccccc2s1 | -7.8% | 18.6% | 0.3% | -18.8% | 9.4% | -19.4%
Cc1cc(Cl)c(Cl)cc1NC(=O)c1ccc(Cl)c(Cl)c1 | 5.15% | 23.4% | 9.9% | -3.25% | 45.1% | 5.2%
Brc1cc(Br)c(-c2c(Br)cc(Br)cc2Br)c(Br)c1 | -20.8% | -30.2% | -16.1% | 4.2% | -7.5% | -15.7%
COc1ccc(CCN2C(CC(=O)c3ccccc3)CCCC2CC(=O)c2ccccc2)cc1 (configuration not stated) | -29.6% | -29.1% | -23.8% | -0.8% | -17.5% | -18.7%
Cc1cc(C)c(C#N)c(SC(C(=O)Nc2cc(C(F)(F)F)ccc2Cl)c2ccccc2)n1 (configuration not stated) | 2.35% | -13.2% | 23.6% | 19.1% | 2.95% | 8.25%
Cc1ccc(SSCC(O)C(O)CSSc2ccc(C)cc2)cc1 (configuration not stated) | 11.6% | -18.6% | -30.6% | 21.8% | -5.6% | 10.1%

SMILES | growth inhibition [1] | growth inhibition [2] | growth inhibition [3] | growth inhibition [4] | growth inhibition [5] | growth inhibition [6]
C[N+](C)(C)C1CCC1 | -2.4% | -4.75% | -1.75% | 8.35% | -15.1% | 5.7%
Cc1cc(=O)n2c(c1)[nH]c1ccccc12 | 3.25% | 0.3% | -5.55% | -0.95% | 1.75% | 1.65%
Cc1ccc(/C=N/S(=O)(=O)Cc2ccccc2)cc1 | -11.6% | 3.8% | 10.2% | 4.9% | 0.15% | -0.15%
COC1OCC2OC3(CCCCC3)OC2C1SCc1ccccc1 (configuration not stated) | 8.05% | -9.85% | 10.8% | -7.4% | -10.4% | -5.25%
S=C1CC(c2ccc(Cl)cc2)Sc2ccccc2N1 (configuration not stated) | -24.9% | -5.6% | -9.4% | -0.95% | -6.85% | -31.4%
CCc1c(O)c2c(=O)n(C)c(=O)n3c4ccccc4n(c1=O)c23 | 40.4% | 41.4% | 45.7% | 26.8% | 38.9% | 39.8%
Cc1ccc(S(=O)(=O)Nc2ccccc2-c2nc3c(Cl)ccc(Cl)c3c(=O)o2)cc1 | 33.6% | 0.15% | 41.5% | -10.3% | -5.45% | 10.7%
O=S(=O)(c1ccccc1)c1ccc(O)cc1 | -20.8% | -23.8% | -16.9% | -29.8% | -8.35% | -15.7%
CCCCN(CCCC)CCC(O)c1cc(-c2ccc(Cl)c(Cl)c2)nc2c(Cl)cc(Cl)cc12 (configuration not stated) | 96.4% (active) | 95.5% (active) | 6.85% | 97.2% (active) | 90.3% (active) | 74.8% (active)
CCCC(C)c1ccc(C(=O)O)cc1 (configuration not stated) | 10.2% | -10.7% | 4.45% | 11.2% | -18.1% | 20.9%
CCNC(=O)Oc1cccc(NC(=O)CC)c1 | 3.2% | -4.2% | -0.25% | -14.2% | 3.65% | 3.7%
Cc1ccc(C)c(CNC(=O)Nc2ccccc2Cl)c1 | 12.4% | -14.3% | -22.8% | 6.75% | 5.35% | -18.2%
O=CC(NC(=O)N(CCF)N=O)C(O)C(O)C(O)CO (configuration not stated) | -15% | -4.05% | 2.5% | -15.6% | 1.3% | -44.4%
CN(C)c1c([O-])c(=[N+](C)C)c1=O | -37.9% | -14.2% | -20.2% | -10.6% | -5.55% | -45.9%
C/C(=N\N=P(c1ccccc1)(c1ccccc1)c1ccccc1)C(C)(C)C | 8.35% | 10.2% | 1.75% | 11.9% | 4.5% | 31.7%
Cc1nnnn1[C@H]1C(C#N)CC2[C@@H]3CCC4=Cc5nnnn5CC[C@]4(C)C3CC[C@@]21C (some centres not stated) | 23.3% | 27.4% | 23% | 16.6% | 13.2% | 25.2%
CCC(C(=O)O)C(=O)O.[NH-]CC1CCCC[N-]1.[Pt+2] | 7.7% | -3.6% | 2.55% | 7.95% | -39.5% | -34.7%
CN(Cc1ccc(Cl)cc1)C(=O)NCCCCCCNC(=O)N(C)Cc1ccc(Cl)cc1 | 96.8% (active) | 96.6% (active) | 95.7% (active) | 96.2% (active) | 95.7% (active) | 96.8% (active)
COC(=O)N/N=C/c1cccnc1 | 2.05% | -6.6% | -3.05% | -72.2% | 9.8% | -26.8%
COC(=O)/C=C(/Nc1ccccc1C(=O)O)C(=O)OC | -5.55% | 20.1% | -5.15% | 2.85% | -16.1% | -21.1%
CCCCC(C)NC=O (configuration not stated) | 31.4% | 13% | 3.9% | 9% | 14.4% | 24.6%
